# Screening results deposited in PubChem BioAssay by National Center for Advancing Translational Sciences (NCATS).
# KB-V1 cytotox: KB-V1 MDR subline cytotoxicity; Potency, µM (titrated, usually from 46.1 µM), hits mostly cytotoxic; KB-V1 MDR cells viability, CellTiter-Glo, 72 h; 400,000 tested, 3.4% active; also: nearly all actives have a fitted effect of over 60% in size
#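 KB-V1 cells (P-gp-expressing MDR subline of KB-3-1) in phenol-red-free DMEM with 10% FBS were exposed to library compounds over a concentration series for 72 h at 37 degrees C. Viability read by CellTiter-Glo luminescence; concentration-effect curves fitted after normalization.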
# TGFb inhibitor: TGF-b pathway inhibition; 410,000 tested, 1.2% active; HepG2 CAGA-GFP TGF-b/SMAD3 reporter, GFP fluorescence, 18 h; TGF-beta stimulated, 500 pg/mL final; AID 588855; Potency, µM (top dose mostly 46.1 µM), actives largely listed as inhibitors; also: nearly all actives have a fitted effect of over 65% in size
#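 Inhibition of TGF-beta-driven CAGA-GFP reporter expression in HEPG2 cells is measured by cellular GFP fluorescence after 18 h stimulation with 500 pg/mL recombinant TGF-beta in 1% FBS medium at 37 degrees C.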
# KB-3-1 tox: KB-3-1 parental cell cytotoxicity; 400,000 tested, 1.4% active; Potency, µM (highest dose often 46.1 µM), actives largely listed as cytotoxic; KB-3-1 viability, CellTiter-Glo ATP luminescence, 72 h; also: nearly all actives have a fitted effect of over 60% in size
#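 Cytotoxicity in the drug-sensitive parental line KB-3-1 was scored as loss of CellTiter-Glo luminescence following 72 h incubation with compound. Values come from curve fitting of normalized concentration-response data.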
# S2 tox: viability counter-screen for ATXN expression inhibitors. S2 cells (HEK-293 line with an ATXN2-luciferase reporter) viability, CellTiter-Fluor protease fluorescence, 24 h. Potency, µM (highest dose often 56.7 µM), usual class: cytotoxic. 400,000 tested, 0.49% active. AID 651635; also: nearly all actives have a fitted effect of over 40% in size
# HepG2 viability: kills HepG2 cells in TGF-b inhibitor counter-screen; HepG2 CAGA-GFP viability, ATP luminescence, 18 h; Potency, µM (highest dose often 46.1 µM), most hits filed as cytotoxic; 410,000 tested, 0.76% active; AID 588856
#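 HepG2 CAGA-GFP cells (1000/well, DMEM with 1% FBS) received compound, then TGF-beta at 500 pg/mL final, and were incubated 18 hours at 37 degrees C. Viability was read by CellTiter-Glo luminescence. Media-only wells were set as complete cell-killing and DMSO as no toxicity.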
# ATXN2 expr inh: inhibitors of ATXN2 expression; 360,000 tested, 0.72% active; Potency, µM (highest dose often 57 µM), usual class: inhibitors; HEK-293 ATXN2-luciferase reporter, luminescence, 24 h; also: nearly all actives have a fitted effect of over 55% in size
#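 qHTS (up to 57 uM final) was run with 24 h compound exposure of reporter cells at 37 °C. Each well was multiplexed: SteadyGlo luminescence measured ATXN2-luciferase expression after a fluorogenic Gly-Phe-AFC viability readout (25 uM final).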
# Hits are given with their value; 0 = inactive; ? = inconclusive; - = no result given. The list is not random: actives were taken first. Their share in the collection is about 5.9%. Calls follow the shape of the dose curve; as a rule, active = well fitted curve in the direction sought with a large enough effect; inconclusive = small, poorly fitted or top-dose-only effect, or another doubt; inactive = no such curve, though single readings can be large; an effect the other way counts as inactive or inconclusive.
SMILES,KB-V1 cytotox,TGFb inhibitor,KB-3-1 tox,S2 tox,HepG2 viability,ATXN2 expr inh
CCCCOc1ccc(S(=O)(=O)n2nc(C)c(S(=O)(=O)N3CCC(C)CC3)c2C)cc1,0,0,0,0,0,0
Clc1cccc(-c2noc3ncnc(NC4CCCCC4)c23)c1,0,0,0,0,0,0
N#Cc1ccc(Oc2ccc(-c3cnc4ccccc4n3)cc2)cc1C#N,0,0,0,0,0,0
NC(=O)CC(NC(=O)Cc1ccc(Br)cc1)c1ccc(NC2CCCCCCC2)c([N+](=O)[O-])c1 (stereo not given),0,0,?,?,0,?
S=C(Nc1ccc(Cl)cc1)c1nc2ccccc2[nH]1,5.17µM,?,?,?,0,0
CC(C)C[C@@H](CN=[N+]=[N-])N1CCN(CCc2ccccc2)CCC1=O,0,0,0,-,0,-
CCOC(=O)N1CCN(C(=O)CCSc2ccc(Cl)cc2)CC1,23µM,0,0,0,0,0
CCc1cc(=O)oc2cc(C)c(CN3CCCC(C)C3)c(O)c12 (stereo not given),?,0,0,0,0,0
CC(=NO)C1CCC2C3CCC4=CC(=NO)CCC4(C)C3C(O)CC12C (stereo not given),21µM,0,?,0,0,0
COc1cc(/C=N/Nc2snc(SC)c2C#N)cc(OC)c1OC,0,?,?,?,0,3.2µM
O=C1C(=O)N(C2CCN(S(=O)(=O)c3ccccc3)CC2)CCN1Cc1ccccc1,0,0,0,0,0,0
Cc1ccc(NCCN(C)C)c2c(=O)c3cc(O)ccc3sc12,12µM,?,?,27µM,0,11µM
COc1ccc(-n2c(-c3ccc(C)cc3)cc3c2CC(C)(C)CC3=O)c(OC)c1,0,?,0,?,0,0
CCc1ccc(/C=N/NC(=O)c2cc(-c3ccncc3)nc3ccccc23)s1,0,?,4.6µM,0,0,0
Nc1ccc2c(c1)C(=O)c1ccccc1-2,0,0,0,0,0,0
COC(=O)c1[nH]c2c(c1C)C(=O)CC(c1cc(OC)ccc1OC)C2 (stereo not given),5.2µM,0,3.7µM,?,0,0
COc1cc2c(cc1OC)C(c1cccs1)N(C(=O)C(C)C)CC2 (stereo not given),14µM,?,?,-,0,-
C=C1C[C@H]2[C@@H]3C=C(C)C4=CC(=O)CC[C@]4(C)[C@H]3CC[C@]2(C)[C@@]1(OC(C)=O)C(C)=O,?,0,0,0,0,0
CCc1cccc(CC)c1NC(=S)Nc1cccc(Cl)c1Cl,0,?,0,0,18µM,0
Cc1ccccc1NC(=O)CSc1nc(-c2ccccc2C)nc2cc(=O)[nH]n12,0,3.55µM,0,?,0,?
Cc1ccc(S(=O)(=O)Cc2ccc(C(=O)N3CCN(c4cc(C)ccc4C)CC3)o2)cc1,18µM,0,?,0,0,0
CCCCNc1oc(-c2cccs2)nc1S(=O)(=O)c1ccccc1,15µM,?,?,0,0,0
C[C@]12c3[nH]c4ccccc4c3CCN1C(=O)C(CC(=O)NCc1cccc(C(F)(F)F)c1)C[C@@H]2C(=O)N1CCCCC1 (stereo not given in full),0,11µM,0,?,0,0
CCc1nnc(NC(=O)CSc2nc(-c3ccccc3)c(-c3ccccc3)o2)s1,?,0,5.17µM,0,0,0
CC(C)(C)OC(=O)N/N=C\c1ccc([N+](=O)[O-])s1,0,0,0,0,0,0
SMILES,KB-V1 cytotox,TGFb inhibitor,KB-3-1 tox,S2 tox,HepG2 viability,ATXN2 expr inh
Cc1cc(C)c(NC(=O)c2cc(S(=O)(=O)NCCC3=CCCCC3)ccc2F)c(C)c1,0,0,0,0,0,0
CCc1ccccc1NC(=O)c1ccc(Cn2nc(N3CCN(c4ccccc4)CC3)ccc2=O)o1,0,?,0,?,0,20µM
CNS(=O)(=O)c1cn(CC(=O)Nc2ccc(C(C)=O)cc2)cc1S(=O)(=O)NC,0,0,0,-,0,-
O=C(NCc1ccccc1Cl)c1ccc2nc([C@@H]3O[C@H](CO)[C@@H](O)[C@H]3O)[nH]c2c1,0,0,0,0,0,0
Cc1ccc(C(=O)N(Cc2cc3ccc(F)cc3nc2N2CCC(O)CC2)CC2CCCO2)cc1 (stereo not given),-,-,-,0,-,-
CCOc1ccc(/C=N/NC(=O)C(O)c2ccccc2)c(O)c1 (stereo not given),0,0,0,0,0,32µM
O=C(NC1CCCC1)c1ccc(CSCc2ccccc2F)o1,15µM,0,0,0,0,0
Cc1ccc(S(=O)(=O)N2CCCCC2CCNC(=O)C(=O)NCc2ccco2)cc1 (stereo not given),?,0,?,0,0,0
O=C(CC(C(=O)O)c1ccc(Cl)cc1)c1ccc(Br)cc1 (stereo not given),0,0,0,0,10µM,0
Cc1c(CN2CCOc3c(cc(-c4ncc(C(F)(F)F)cc4Cl)cc3OCC3CCCO3)C2)cnn1C (stereo not given),-,-,-,0,-,-
COc1ccc(-c2nc3ccccc3o2)cc1NC(=O)COc1ccc(C)cc1,0,0,0,-,0,-
O=C(Nc1cccc(C(=O)O)c1)/C(=C/c1ccc([N+](=O)[O-])cc1)NC(=O)c1ccccc1,0,0,0,0,0,-
CCOc1ccc(OCC)c(NC(=O)C2COc3ccccc3O2)c1 (stereo not given),20.6µM,0,0,0,0,0
O=C(Nc1ccnn1C1CCN(Cc2ccc(Cl)cc2)CC1)C1CCCC1,-,0,-,?,0,0
CCOC1=C2[C@H](c3ccccc3)N(S(=O)(=O)c3ccc(C)cc3)C(C(C)(C)C)[C@H]2C(C#N)(C#N)C(C#N)(C#N)C1 (stereo not given in full),0,10µM,0,18µM,16µM,25µM
CCOc1cccc(-c2nnc3sc(COc4ccc(C)cc4)nn23)c1,0,0,0,0,0,0
COc1ccc2c(c1)OC(C)CN(CC(=O)NCc1cn[nH]c1-c1ccc(F)cc1)C2 (stereo not given),-,-,-,0,-,-
CCCc1nc(NCc2ccncc2)c2nnn(Cc3ccccc3F)c2n1,?,0,0,0,0,0
CC(=O)c1c(N2CCCCC2)nc(=S)n(Cc2ccccc2)c1C,0,0,?,0,0,0
COc1ccc(C(=O)c2oc3ccccc3c2NC(=O)COc2ccc(C)cc2)cc1,?,0,0,0,0,0
O=C(Nc1nc(-c2cccs2)cs1)c1ccc(S(=O)(=O)N2CCCC2)cc1,?,?,16.4µM,?,0,?
CC(CS(=O)(=O)c1ccc2c(c1)NC(=O)CS2)C(=O)N1CCN(c2cccc(Cl)c2)CC1 (stereo not given),0,0,23.1µM,0,0,0
NC(=S)N/N=C/c1ccc(-c2ccc(SC(F)F)cc2)o1,0,10µM,?,0,0,0
Cc1cccc2c1CC[C@H](CN1CCC(c3c(Cl)cccc3Cl)CC1)C[C@@H]2O,-,-,-,-,-,0
